Assay outcomes as filed in PubChem.
TWEAK Fn14 block: TWEAK-Fn14 signaling inhibition; TWEAK-stimulated Fn14 reporter cells, luciferase luminescence, 8 h; AID 1159606; inhibition, % at 10 µM; 360,000 compounds, 2% hits; in the data active means inhibition above about 50%
KKLEB cytotox: CF airway cell cytotoxicity counter-screen; AID 602141; KKLEB CF airway cells viability, ATPlite luminescence, overnight; stronger effect = lower value; cells stimulated with P. aeruginosa culture filtrate; 360,000 compounds, 0.36% hits; activity change (cytotoxicity), % at 5 µM;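 active means corrected activity change at or below -50% at 5 µM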
TROY signal inh: TROY signaling inhibition | Q293 LMP1-TROYcd NF-kB luciferase reporter, 4 h | AID 1347056 | 360,000 compounds, 0.98% hits | inhibition, % at 10 µM;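 active means compounds whose plate-normalised and pattern-corrected inhibition of the luciferase reporter signal at the single screening dose is 50% or more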
CF NFkB block: cystic fibrosis NF-kB activation inhibition | inhibition, % at 5 µM | 360,000 compounds, 0.86% hits | KKLEB NF-kB-GFP reporter, PAF-induced, GFP fluorescence overnight;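 active means at least 50% inhibition at 5 µM, scaled per plate between neutral and stimulator controls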;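 further: PAF is a Pseudomonas aeruginosa culture filtrate used as stimulus; plate controls were PAF-stimulated DMSO wells for no effect and unstimulated DMSO wells for full effect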
Peg3 prom inh: inhibitors of Peg3 promoter. HeLa PEG-Prom luciferase reporter, luminescence, overnight. inhibition, % at 20 µM. 360,000 compounds, 1.7% hits;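 active means inhibition of at least 50% at 20 µM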
HIF-2a block: blocks HIF-2a reporter activity. 786-0 RCC cells HIF-2a reporter, luciferase luminescence, overnight. AID 624352. 360,000 compounds, 0.72% hits. inhibition, % at 18.8 µM;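 active means inhibition of the luminescence signal of 40% or more relative to plate controls, in a single-dose primary screen at 18.75 µM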
Active calls of the source: *; . = not tested or not shown. In the library only some 4% were active in any assay of this set; here they are far more common.

SMILES | TWEAK Fn14 block | KKLEB cytotox | TROY signal inh | CF NFkB block | Peg3 prom inh | HIF-2a block
O=C(OCc1cc2ccccc2[nH]c1=O)c1cccs1 | 57* | 13 | 43 | 7 | -43 | 18
N/C(Cc1ccc(Cl)cc1)=N\OC(=O)c1cccc2ccccc12 | 2 | 1 | -40 | 4 | 111* | -16
c1ccc2c(c1)[nH]c1c(N3CCC4(CC3)OCCO4)ncnc12 | 21 | 2 | 9 | 1 | 37 | 30
C#C[C@]1(O)CCC2C3CCC4=Cc5oncc5CC4(C)C3CCC21C (some centres not stated) | 0 | 23 | 51* | 18 | 18 | 20
Cc1ccccc1C(=O)NNC(=O)c1cc(N)cc([N+](=O)[O-])c1 | -15 | 4 | 57* | 0 | 7 | 14
Cn1cc(Cl)c(C(=O)Nc2nc3ccccc3s2)n1 | 57* | 10 | 7 | -34 | -96 | -186
COCOCCn1cc(CN2CCS(=O)(=O)N(Cc3ccc(-c4ccc(Cl)nc4)cc3)C(C)C2=O)nn1 (configuration not stated) | -3 | 6 | 1 | 0 | -4 | -3
Cc1cc(C)c2nc(NCCCNC(=S)NCCCN(C)C)c(C#N)cc2c1 | 10 | -3 | 4 | 1 | 91* | 9
Cc1ccc(NC(=O)c2ccc(S(=O)(=O)N(C)c3ccccc3)cc2)cc1S(=O)(=O)N1CCOCC1 | 59* | 0 | 39 | 6 | 4 | 25
Nc1c(C(O)(C(F)(F)F)C(F)(F)F)cc(C(O)(C(F)(F)F)C(F)(F)F)c2ccccc12 | 44 | -8 | 52* | 2 | 34 | 41*
CN(Cc1ccccc1)N=Nc1nc[nH]c1C(N)=O | 11 | 6 | -3 | 2 | 11 | -17
O=C1C(Sc2ccccc2)=C[C@@]2(O)CC[C@@H](O)[C@]1(Sc1ccccc1)[C@H]2O | 19 | . | -12 | . | . | 3
CC1CCCCN1C(=O)Cn1c(=O)oc2cc(S(=O)(=O)N3CCCC3)ccc21 (configuration not stated) | -14 | -8 | -3 | 5 | 11 | 8
CC1(c2ccc3c(c2)OCCO3)NC(=O)N(CC(=O)Nc2ccccc2)C1=O (configuration not stated) | -6 | 1 | -10 | 0 | 3 | 14
N#Cc1cnn2cc(-c3ncc(C(F)(F)F)cc3Cl)cnc12 | -10 | 1 | -69 | -13 | -1 | -100
Cc1cccnc1NC(=O)CSc1ccc2c(c1)OCCO2 | -8 | -8 | -23 | 1 | -61 | -44
CSc1ncc(Cl)c(C(=O)Nc2ccc(S(=O)(=O)Nc3nccc(C)n3)cc2)n1 | 6 | 5 | -8 | -7 | 14 | 21
c1ccc2[nH]c(CSc3nnc(-c4ccncc4)o3)nc2c1 | 58* | -2 | . | -6 | -2 | 8
Cc1cccc(NC(=O)/C(C#N)=C/c2cn(CC(=O)NCc3ccco3)c3ccccc23)c1 | -14 | -63* | 33 | 60* | 60* | 2
O=C(COC(=O)CCC(=O)c1cccs1)NC1CCCCC1 | 2 | -6 | 16 | 7 | 7 | 5
O=C(O)CSCC(=O)Nc1ccc(-c2nc3ccccc3s2)cc1 | 71* | 14 | 42 | -14 | -148 | -112
CC1(C)CC(=O)C=C(C(=O)N2CCCC(C(=O)c3cccc(C(F)(F)F)c3)C2)O1 (configuration not stated) | 21 | -8 | -27 | -3 | 2 | -2
O=C(O)CSc1cc(NS(=O)(=O)c2ccc(Br)cc2)c2ccccc2c1O | 98* | -31 | -15 | 91* | 45 | 5
COc1ccc(Nc2ncnc3c2c(C)c(C)n3CCCN(C)C)cc1 | 59* | 5 | 55* | -6 | -69 | -51
CCCCC(=O)N/N=C/c1ccc(Sc2cccc3cccnc23)o1 | 107* | -11 | -9 | 16 | 2 | -17
SMILES | TWEAK Fn14 block | KKLEB cytotox | TROY signal inh | CF NFkB block | Peg3 prom inh | HIF-2a block
COc1ccc(-c2noc(CNC(=O)c3ccoc3C)n2)cc1 | -5 | 3 | 5 | 16 | -1 | -2
CC(Oc1ccc(Cl)cc1Cl)c1nc(-c2ccc(NC(=O)c3ccccn3)cc2)no1 (configuration not stated) | 53* | -50 | 21 | 23 | -168 | -152
CCOc1cc(/C=N/NC(=O)c2ccc(CN3CCOCC3)cc2)ccc1OCc1ccccc1 | 70* | 4 | 51* | -9 | 27 | 18
CCOC(=O)CSc1nc2cccnc2n1-c1ccc(F)cc1 | 6 | -10 | 61* | 19 | 11 | -3
CS(=O)(=O)N1CCN(c2ccnc3cc(Cl)ccc23)CC1 | 67* | -2 | 21 | -1 | 9 | 8
Cc1[nH]n(-c2ccccc2)c(=O)c1/C=N/NC(=O)c1ccc(O)cc1O | -27 | -11 | -23 | 21 | -10 | -13
COc1cc(F)cc(-c2ccc3c(c2)c(-c2cccs2)c(-c2cc(OC)cc(OC)c2)n3C)c1 | 35 | -21 | 38 | 25 | 4 | 12
CCn1cc(C(=O)NC(=S)Nc2sc3c(c2C(=O)OC)CCCCCC3)cn1 | -19 | -21 | 71* | 19 | 39 | 11
CNc1nc(-c2ccc3c(c2)CCN3C(=O)CC(C)(C)C)c(C)s1 | -21 | 2 | 34 | 0 | -59 | -111
O=C(/C=C/c1ccccc1)Nc1scc(-c2ccccc2)c1C(=O)O | 52* | -4 | 27 | 4 | -168 | -150
COc1ccc(CCC(=O)Nc2ncc(C)s2)cc1 | -29 | 6 | -26 | 13 | -53 | -88
CCOc1ccc(S(=O)(=O)N(CC)CC)cc1NC(=O)c1ccc(N2CCCC2=O)cc1 | -7 | 7 | -25 | -16 | 21 | 14
O=c1oc2cc(O)c(Cl)cc2c2ccccc12 | 5 | 3 | -4 | -28 | -12 | -18
Cc1ccc(S(=O)(=O)N2CCOCC2)cc1C(=O)OCC(=O)c1c(N)n(C)c(=O)n(C)c1=O | 0 | 2 | -9 | 23 | 24 | 10
Cc1ccc([N+](=O)[O-])cc1NC(=O)c1ccc2c(c1)OCO2 | -7 | 5 | -2 | 5 | -2 | -37
